Reference: PubChem BioAssay (Tox21)
Inconclusive results are not listed. Active and inactive are the calls of the source. The call rests on the fitted dose curve; in most records, active means well fitted curve in the direction sought with a large enough effect in the repeat runs; inconclusive means weak or mixed curves; inactive means no such curve, though single readings can be large; an effect the other way counts as inactive or inconclusive.

Tests used:
[1] = A CellTox Green Cytotoxicity Assay to monitor cytotoxicity in HEK293 cells - 40 hour (AID 1224871); further: nearly all actives have a fitted effect of over 45% in size
How it was run: (§1)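 HEK293 cells premixed with CellTox Green dye were seeded at 600 cells/well and left 5 h at 37 C/5% CO2 before pin transfer of 23 nL compound in DMSO. Fluorescence from dye bound to dead-cell DNA was read during 40 h treatment.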

[2] = qHTS RealTime-Glo MT Cell Viability Assay in HEK293 cells - 16 hour (AID 1224872); further: top concentration of the series differs between compounds; nearly all actives have a fitted effect of over 50% in size
How it was run: (§2)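 Assay medium contained NanoLuc luciferase plus cell-permeant prosubstrate, added with HEK293 cells at 600 cells/well. After 5 h at 37 C/5% CO2 compounds were added; plates stayed at 37 C for 40 h with serial luminescence reads.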

[3] = qHTS RealTime-Glo MT Cell Viability Assay in HepG2 cells - 8 hour (AID 1224873); further: nearly all actives have a fitted effect of over 55% in size
How it was run: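 HepG2 cells (600/well) mixed with RealTime-Glo MT reagent, settled 5 h at 37 C/5% CO2 before compound addition. Nonlytic NanoLuc luminescence from viable-cell prosubstrate reduction read repeatedly during 40 h treatment at 37 C.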

[4] = qHTS RealTime-Glo MT Cell Viability Assay in HEK293 cells - 40 hour (AID 1224874); conditions: RealTime-Glo luminescence; max response: stronger effect = lower value; further: nearly all actives have a fitted effect of over 50% in size
How it was run: (§3)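 HEK293 cells mixed with RealTime-Glo reagents (NanoLuc plus cell-permeant prosubstrate) at 600 cells/well, preincubated 5 h at 37 C/5% CO2, then given 23 nL compound in DMSO. Nonlytic luminescence from viable cells was read at 0, 8, 16, 24, 32 and 40 h.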

[5] = A CellTox Green Cytotoxicity Assay to monitor cytotoxicity in HEK293 cells - 24 hour (AID 1224875); further: series mostly up to about 77 µM; nearly all actives have a fitted effect of over 45% in size
How it was run: as §1

[6] = A CellTox Green Cytotoxicity Assay to monitor cytotoxicity in HepG2 cells - 16 hour (AID 1224876); further: nearly all actives have a fitted effect of over 45% in size
How it was run: (§4)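 HepG2 cells were seeded together with the CellTox Green dye at 600 cells/well, left 5 h at 37 C/5% CO2, then given compounds in DMSO. Fluorescence from dye bound to dead-cell DNA was read repeatedly over 40 h of treatment at 37 C.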

[7] = qHTS RealTime-Glo MT Cell Viability Assay in HepG2 cells - 32 hour (AID 1224877); further: nearly all actives have a fitted effect of over 55% in size
How it was run: (§5)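 qHTS, HepG2, 600 cells/well, RealTime-Glo (NanoLuc + prosubstrate) added with cells; 5 h preincubation; DMSO compound addition; 37 C; luminescence at 0/8/16/24/32/40 h.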

[8] = A CellTox Green Cytotoxicity Assay to monitor cytotoxicity in HepG2 cells - 24 hour (AID 1224878); further: nearly all actives have a fitted effect of over 45% in size
How it was run: as §4

[9] = A CellTox Green Cytotoxicity Assay to monitor cytotoxicity in HepG2 cells - 40 hour (AID 1224879); further: nearly all actives have a fitted effect of over 40% in size
How it was run: as §4

[10] = A CellTox Green Cytotoxicity Assay to monitor cytotoxicity in HEK293 cells - 32 hour (AID 1224881); further: nearly all actives have a fitted effect of over 40% in size
How it was run: as §1

[11] = A CellTox Green Cytotoxicity Assay to monitor cytotoxicity in HepG2 cells - 0 hour (AID 1224882); further: nearly all actives have a fitted effect of over 35% in size
How it was run: as §4

[12] = A CellTox Green Cytotoxicity Assay to monitor cytotoxicity in HepG2 cells - 32 hour (AID 1224883); further: nearly all actives have a fitted effect of over 50% in size
How it was run: as §4

[13] = A CellTox Green Cytotoxicity Assay to monitor cytotoxicity in HEK293 cells - 8 hour (AID 1224884); further: nearly all actives have a fitted effect of over 35% in size
How it was run: as §1

[14] = qHTS RealTime-Glo MT Cell Viability Assay in HepG2 cells - 16 hour (AID 1224885); further: nearly all actives have a fitted effect of over 50% in size
How it was run: as §5

[15] = qHTS RealTime-Glo MT Cell Viability Assay in HEK293 cells - 24 hour (AID 1224886)
How it was run: as §2

[16] = qHTS RealTime-Glo MT Cell Viability Assay in HEK293 cells - 8 hour (AID 1224887)
How it was run: as §3

[17] = A CellTox Green Cytotoxicity Assay to monitor cytotoxicity in HEK293 cells - 16 hour (AID 1224888); further: nearly all actives have a fitted effect of over 35% in size
How it was run: as §1

[18] = qHTS RealTime-Glo MT Cell Viability Assay in HepG2 cells - 0 hour (AID 1224889); further: nearly all actives have a fitted effect of over 50% in size
How it was run: as §5

[19] = A CellTox Green Cytotoxicity Assay to monitor cytotoxicity in HepG2 cells - 8 hour (AID 1224890); further: nearly all actives have a fitted effect of over 45% in size
How it was run: as §4

[20] = qHTS RealTime-Glo MT Cell Viability Assay in HEK293 cells - 0 hour (AID 1224880)
How it was run: as §3
On the % scale 0 is the no-effect control and ±100 the full control effect.

CCCCOCCOCCOCCOCCO
inactive: Potency [1] | Potency [2] | Potency [3] | max response [4] -11.7% | Potency [5] | Potency [6] | Potency [7] | Potency [8] | Potency [9] | Potency [10] | Potency [11] | Potency [12] | Potency [13] | Potency [14] | Potency [15] | Potency [16] | Potency [17] | Potency [18] | Potency [19]

CC(C)NCC(O)COc1ccc(CC(N)=O)cc1 (centres undefined)
inactive: Potency [1] | Potency [2] | Potency [3] | max response [4] -1.4% | Potency [5] | Potency [6] | Potency [7] | Potency [8] | Potency [9] | Potency [20] | Potency [10] | Potency [11] | Potency [12] | Potency [13] | Potency [14] | Potency [15] | Potency [16] | Potency [17] | Potency [18]

C=C(C)C(=O)OC(C)C
inactive: Potency [1] | Potency [2] | Potency [3] | max response [4] 6% | Potency [5] | Potency [6] | Potency [7] | Potency [8] | Potency [9] | Potency [20] | Potency [10] | Potency [11] | Potency [12] | Potency [13] | Potency [14] | Potency [15] | Potency [17] | Potency [18] | Potency [19]

CCN1CCC[C@H]1CNC(=O)c1c(OC)ccc(Br)c1OC
inactive: Potency [1] | Potency [2] | Potency [3] | max response [4] 12.2% | Potency [5] | Potency [6] | Potency [7] | Potency [8] | Potency [9] | Potency [20] | Potency [10] | Potency [11] | Potency [12] | Potency [14] | Potency [15] | Potency [16] | Potency [17] | Potency [18] | Potency [19]

COc1ccccc1OC(=O)Oc1ccccc1OC
inactive: Potency [1] | Potency [2] | Potency [3] | max response [4] 1.1% | Potency [5] | Potency [6] | Potency [7] | Potency [8] | Potency [9] | Potency [20] | Potency [10] | Potency [11] | Potency [12] | Potency [13] | Potency [14] | Potency [15] | Potency [16] | Potency [17] | Potency [18] | Potency [19]

CCCCCOC(=O)COc1cc(N2C(=O)C3=C(CCCC3)C2=O)c(F)cc1Cl
inactive: Potency [1] | Potency [2] | Potency [3] | max response [4] 4.37% | Potency [5] | Potency [6] | Potency [7] | Potency [8] | Potency [9] | Potency [20] | Potency [10] | Potency [11] | Potency [12] | Potency [13] | Potency [14] | Potency [15] | Potency [16] | Potency [17] | Potency [18] | Potency [19]

Nc1nc(N)c(-c2ccccc2)s1
inactive: Potency [1] | Potency [2] | Potency [3] | max response [4] 5.71% | Potency [5] | Potency [6] | Potency [7] | Potency [8] | Potency [9] | Potency [20] | Potency [10] | Potency [11] | Potency [12] | Potency [13] | Potency [14] | Potency [15] | Potency [16] | Potency [17] | Potency [18] | Potency [19]

CCN(CC)CCNC(C(=O)OCCC(C)C)c1ccccc1 (centres undefined)
inactive: Potency [1] | Potency [2] | Potency [3] | max response [4] -10.1% | Potency [5] | Potency [6] | Potency [7] | Potency [8] | Potency [9] | Potency [20] | Potency [10] | Potency [11] | Potency [12] | Potency [13] | Potency [15] | Potency [17] | Potency [18]

Cc1cc(CC(=O)O)c(C)n1-c1ccc(Cl)cc1
inactive: Potency [1] | Potency [2] | Potency [3] | max response [4] -0.616% | Potency [5] | Potency [6] | Potency [7] | Potency [8] | Potency [9] | Potency [20] | Potency [10] | Potency [11] | Potency [12] | Potency [13] | Potency [14] | Potency [15] | Potency [16] | Potency [17] | Potency [18] | Potency [19]

O=C1CCCCCO1
inactive: Potency [1] | Potency [2] | Potency [3] | max response [4] 10.5% | Potency [5] | Potency [6] | Potency [7] | Potency [8] | Potency [9] | Potency [20] | Potency [10] | Potency [11] | Potency [12] | Potency [13] | Potency [14] | Potency [15] | Potency [16] | Potency [17] | Potency [18] | Potency [19]

CCCCCCCCN(C)C
inactive: Potency [1] | Potency [2] | Potency [3] | max response [4] 16% | Potency [5] | Potency [6] | Potency [7] | Potency [8] | Potency [9] | Potency [20] | Potency [10] | Potency [11] | Potency [12] | Potency [14] | Potency [15] | Potency [16] | Potency [17] | Potency [18] | Potency [19]

O=C(O)C(c1ccc(Cl)cc1)c1ccc(Cl)cc1
inactive: Potency [1] | Potency [2] | Potency [3] | max response [4] -1.91% | Potency [5] | Potency [6] | Potency [7] | Potency [8] | Potency [9] | Potency [20] | Potency [10] | Potency [11] | Potency [12] | Potency [13] | Potency [14] | Potency [15] | Potency [17] | Potency [18]

Cc1c(Cn2ccnc2)c2ccccc2n1CCC(=O)O
inactive: Potency [1] | Potency [2] | Potency [3] | max response [4] 4.63% | Potency [5] | Potency [6] | Potency [7] | Potency [9] | Potency [20] | Potency [10] | Potency [11] | Potency [12] | Potency [13] | Potency [14] | Potency [15] | Potency [16] | Potency [17] | Potency [18] | Potency [19]
